According to PubChem BioAssay (NCATS):
Inconclusive results are not listed. Calls of active or inactive are those of the source. Calls follow the shape of the dose curve; as a rule, active = well fitted inhibition curve with a large enough effect; inconclusive = small, poorly fitted or top-dose-only effect; inactive = flat fitted curve, though single readings scatter. Where a SMILES comes first, the peptide text is derived from it. [ ]: non-standard residue; d: D form. pGlu = O=C1CC[C@@H](C(=O)O)N1; Thz = O=C(O)[C@@H]1CSCN1

Assays:
Test in all cases: qHTS profiling for inhibitors of Plasmodium falciparum proliferation (AID 504749); also: nearly all actives have a fitted effect of over 60% in size
Conditions in all cases: P. falciparum in erythrocytes, SYBR Green DNA, 72 h; series mostly up to 28.7 µM
CP269 = test system: CP269
Procedure, shortened: (§1)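 In a 72 h erythrocytic culture (37 C, humidified, 5% CO2) at 2.5% hematocrit and 0.3% starting parasitemia, compounds were tested; SYBR Green I in detergent lysis buffer stained parasite DNA overnight.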

CP286 = test system: CP286
Procedure, shortened: as §1

CP291 = test system: CP291
Procedure, shortened: as §1

CP297 = test system: CP297
Procedure, shortened: as §1

CP305 = test system: CP305
Procedure, shortened: as §1

CP315 = test system: CP315
Procedure, shortened: as §1

CP325 = test system: CP325
Procedure, shortened: as §1

CP329 = test system: CP329
Procedure, shortened: as §1

CP335 = test system: CP335
Procedure, shortened: as §1

DFO2036 = test system: DFO2036
Procedure, shortened: as §1

DIV14 = test system: DIV14
Procedure, shortened: as §1

DIV17 = test system: DIV17
Procedure, shortened: as §1

DIV30 = test system: DIV30
Procedure, shortened: as §1

Dd2 = test system: Dd2
Procedure, shortened: as §1

ECU = test system: ECU
Procedure, shortened: as §1

FAB9 = test system: FAB9
Procedure, shortened: as §1

GB4 = test system: GB4
Procedure, shortened: as §1

HB3 = test system: HB3
Procedure, shortened: as §1

ICS = test system: ICS
Procedure, shortened: as §1

JCK = test system: JCK
Procedure, shortened: as §1

Measured: Potency

CCOC(=O)c1ccccc1O
inactive: all assays above

O=C(O)COc1ccc(C(=O)c2cccs2)c(Cl)c1Cl
inactive: all assays above

Cc1ccc(O)c(-n2nc3ccccc3n2)c1
inactive: all assays above

CCCCCCCCCCCCCCCC(=O)OC(C)C
not listed: FAB9
inactive: all other assays above

CC1(C)C[C@@H]1C(=O)N/C(=C\CCCCSC[C@H](N)C(=O)O)C(=O)O
inactive: all assays above

CC1OC1P(=O)(O)O (centres undefined)
inactive: all assays above

O=C(O)[C@H](O)[C@@H](O)[C@H](O)[C@H](O)CO
inactive: all assays above

CCCCCCOc1ccccc1C(N)=O
inactive: all assays above

O=C1CC[C@@H](C(=O)N2CSC[C@H]2C(=O)O)N1 ([pGlu]-[Thz]-OH)
inactive: all assays above

CCCOC(=O)c1ccc(O)cc1
inactive: all assays above

c1ccc2sc(SSc3nc4ccccc4s3)nc2c1
inactive: all assays above

C=CC(N)CCC(=O)O (centres undefined)
inactive: all assays above

CC1(C)[C@@H](O)CC[C@]2(C)[C@H]3C(=O)C=C4[C@@H]5C[C@@](C)(C(=O)O)CC[C@]5(C)CC[C@@]4(C)[C@]3(C)CC[C@@H]12
inactive: all assays above
